According to publication PMC4336329 (PLoS ONE, 2015):
Hit rate of the full screen: of about 310,000 compounds, about 2,200 (0.71%) showed an effect of 50% or more. Effects have a minus sign here. This excerpt belongs to a sample that is enriched for strong results.

Target: human ether-à-go-go-related gene (hERG) potassium channel (human, UniProt Q12809)
Experiment: primary screen, population patch clamp on CHO cells stably expressing hERG; higher = less effect of the substance

Chain of human ether-à-go-go-related gene (hERG) potassium channel (Q12809 whole entry, looked up): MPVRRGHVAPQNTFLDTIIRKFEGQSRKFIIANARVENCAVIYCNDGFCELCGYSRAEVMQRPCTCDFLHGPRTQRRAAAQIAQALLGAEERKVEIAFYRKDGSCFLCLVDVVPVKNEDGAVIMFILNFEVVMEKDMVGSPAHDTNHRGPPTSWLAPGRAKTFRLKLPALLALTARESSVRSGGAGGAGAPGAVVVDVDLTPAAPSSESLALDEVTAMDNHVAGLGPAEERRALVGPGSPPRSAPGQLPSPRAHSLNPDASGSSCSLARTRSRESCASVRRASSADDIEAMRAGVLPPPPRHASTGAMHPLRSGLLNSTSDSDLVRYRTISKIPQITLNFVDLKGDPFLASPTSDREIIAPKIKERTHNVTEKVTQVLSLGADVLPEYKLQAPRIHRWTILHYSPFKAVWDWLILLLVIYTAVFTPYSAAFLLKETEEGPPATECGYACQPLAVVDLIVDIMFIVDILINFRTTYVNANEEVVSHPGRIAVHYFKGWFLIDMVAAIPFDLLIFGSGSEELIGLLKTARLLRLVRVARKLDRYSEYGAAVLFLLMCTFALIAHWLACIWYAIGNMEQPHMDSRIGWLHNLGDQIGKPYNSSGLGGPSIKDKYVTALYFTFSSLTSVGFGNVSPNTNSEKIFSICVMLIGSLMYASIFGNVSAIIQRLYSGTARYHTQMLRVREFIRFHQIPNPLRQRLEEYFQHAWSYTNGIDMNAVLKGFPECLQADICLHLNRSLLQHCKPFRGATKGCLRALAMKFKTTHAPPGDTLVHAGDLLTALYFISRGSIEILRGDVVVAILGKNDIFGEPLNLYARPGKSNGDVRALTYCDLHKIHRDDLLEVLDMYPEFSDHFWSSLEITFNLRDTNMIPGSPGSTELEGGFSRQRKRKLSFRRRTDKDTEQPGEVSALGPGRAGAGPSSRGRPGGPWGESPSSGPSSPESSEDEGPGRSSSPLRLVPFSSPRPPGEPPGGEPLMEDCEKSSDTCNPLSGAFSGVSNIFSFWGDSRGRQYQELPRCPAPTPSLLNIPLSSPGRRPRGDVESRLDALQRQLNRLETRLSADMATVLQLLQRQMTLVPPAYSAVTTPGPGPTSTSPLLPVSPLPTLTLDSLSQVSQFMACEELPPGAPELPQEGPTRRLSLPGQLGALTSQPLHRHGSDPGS

| Structure (SMILES) | hERG current change (%, negative = inhibition) at 1uM [%] |
| --- | --- |
| CS(=O)(=O)n1nc(NCc2cccs2)nc1NCc1cccs1 | 10.5 |
| CC(=O)c1cccc(NC(=O)/C(=C/c2ccco2)NC(=O)c2ccco2)c1 | 10.1 |
| C(=C\c1ccccc1)/CSc1nnc(-c2ccccc2)n1Cc1ccco1 | -45.4 |
| CCc1cccc(CC)c1NC(=O)CN1C2CCCC1CC(NC(=O)Nc1cccc(OC)c1)C2 (stereo not drawn) | 9.12 |
| Cc1sc2ncnc(SCC(=O)N3CCN(C(=O)c4ccco4)CC3)c2c1C | -67.3 |
| O=C(CSc1nn(-c2ccc(Cl)cc2)c(=S)s1)N1CCN(C(=O)c2ccco2)CC1 | -44.1 |
| N/C(Cc1ccc([N+](=O)[O-])cc1)=N\OC(=O)c1ccc2ccccc2c1 | 4.74 |
| CCN1CCN(c2ccc(S(=O)(=O)N3CCCCC3)cc2NC(=O)/C=C/c2ccc(OC(F)F)cc2)CC1 | -1.19 |
| CCOC(=O)C1(Cc2cccc(F)c2)CCN(Cc2cnn(CC)c2)CC1 | -4.74 |
| O=C(/C=C/c1ccc([N+](=O)[O-])cc1)N1CCN(Cc2ccccc2)CC1 | -63.8 |
| COc1ccccc1CCNC(=O)C(=O)NCC1OCCN1S(=O)(=O)c1cc(F)ccc1F (stereo not drawn) | 8.74 |
| Cc1ccc2nc(SCC(=O)N3CCCCC3)nc(=O)n2c1 | 12.4 |
| COc1ccc(-n2ncc3c2CC(C)(C)CC3NC(=O)CCn2cncn2)cc1 (stereo not drawn) | -5.06 |
| CCOC(=O)c1nc(Nc2ccc(C(=O)O)cc2)c2ccccc2n1.Cl | 11.2 |
| O=C(NCCN1CCOCC1)/C(=C/c1ccc(Cl)cc1)NC(=O)c1ccccc1 | -83.1 |
| CCN(CC)CC(O)CN(c1ccccc1)S(=O)(=O)c1ccc2ccccc2c1.Cl (stereo not drawn) | -78.5 |
| CCOc1cc(CN2CCCC(CNC(=O)c3ccc(F)cc3)C2)ccc1OC (stereo not drawn) | -17 |
| CCOc1cc(/C=N/NC(=O)c2cccnc2)ccc1O | 7.47 |
| O=S(=O)(c1cccs1)N1CCN(c2ccnc3cc(Cl)ccc23)CC1 | -2.74 |
| Cc1ccc(C(=O)N/C(=C\c2ccc(Cl)cc2)C(=O)NCCN2CCOCC2)cc1 | -70.6 |
| CN(C)c1ccc(NC(=O)CN2CCN(CC(=O)Nc3ccc(F)cc3)CC2)cc1 | -61.1 |

| Structure (SMILES) | hERG current change (%, negative = inhibition) at 1uM [%] |
| --- | --- |
| CNC(=O)c1ccccc1NC(=O)c1ccc(C)c(S(=O)(=O)N2CCCCC2)c1 | -2.21 |
| COc1cccc(OC)c1OCCCCN1CCCC1 | 4.67 |
| CCCCCCCCCCOC(=O)Cn1c(COc2ccccc2OC)[n+](C)c2ccccc21.[Cl-] | -33.2 |
| CCc1ccc(C(=O)OCC(=O)Nc2cccc(S(=O)(=O)NC3=NCCCCC3)c2)cc1 | 7.29 |
| CCCCCn1cc(C(=O)C(=O)N2CCOCC2)c2ccccc21 | 7.53 |
| Br.CC1CC(C)CN(CC(=O)c2ccc(OC(F)F)cc2)C1 (stereo not drawn) | -96.1 |
| CNC(=O)c1cc2cc(OC)ccc2oc1=O | -4.3 |
| CCOC(=O)C1(CCc2ccccc2)CCN(Cc2cccc3c2OCO3)CC1 | -63.7 |
| CN1CCN(CC#CC(C)(O)C2CC3C=CC2C3)CC1.Cl (stereo not drawn) | 10.8 |
| O=C(CCNS(=O)(=O)c1cccc2nsnc12)Nc1ccc2c(c1)OCCO2 | 12 |
| CCOC(=O)Nc1ccc2c(c1)N(C(=O)CCN(C)C)c1ccccc1S2.Cl | -5.69 |
| CC(=O)Nc1ccc(SC[C@H](Cc2ccccc2)N2CCN(CCc3ccccc3)CCC2=O)cc1 | 4.37 |
| CCOC(=O)c1c(NC(=S)Nc2ccccc2)sc2c1CCN(CCc1ccccc1)C2 | 2.54 |
| COc1cccc(-c2ocnc2C(=O)Nc2ccc(N3CCOCC3)cc2N2CCOCC2)c1 | 15.6 |
| O=C(N/N=C\c1cccnc1)c1cc(-c2ccc(Cl)s2)[nH]n1 | 8.22 |
| CCCCN(CCCC)c1ccc(C(=O)c2ccccc2C(=O)O)c(O)c1 | -50.5 |
| COc1ccc(CCC(=O)N2CCN(c3ccccc3)CC2)cc1OC | 13.5 |
| CC(C)(C)NC(=O)Cn1c(SCC(=O)Nc2nccs2)nc2ccccc21 | 10.4 |
| COc1nnc(-c2ccc(C)c(S(=O)(=O)N(C)C)c2)c2ccccc12 | -53.6 |
| Cc1c(C(=O)N2CCC(Cc3ccccc3)CC2)sc2ncnc(N3CCC(C)CC3)c12 | 9.72 |
| COc1ccc(-c2nc(CN3CCCCC3CCc3ccccn3)c(C)o2)cc1 (stereo not drawn) | -79.4 |

| Structure (SMILES) | hERG current change (%, negative = inhibition) at 1uM [%] |
| --- | --- |
| O=C(CCN1C(=O)C2C3C=CC(C3)C2C1=O)N1CCN(c2ccc([N+](=O)[O-])cc2)CC1 (stereo not drawn) | -49.5 |
| CCN(CC)CCOC(=O)c1ccc(NC(=O)/C=C/c2cccs2)cc1.Cl | -53.5 |
| CCOc1ccccc1CN1CCN(Cc2cccc3nonc23)CC1CCO (stereo not drawn) | -50 |
| O=C(c1ccc(F)cc1)C1CCN(C(=O)c2ccc(F)cc2)CC1 | 2.31 |
| COc1ccc(C(OCC(O)CN(C)C2CCCCC2)c2ccc(OC)cc2)cc1 (stereo not drawn) | -29.3 |
| COc1cc(/C=N\NC(=O)C(C)(C)O)ccc1OC/C=C/c1ccccc1 | 13 |
| CCOC(=O)N1CCN(CC(=O)Nc2ccc(F)cc2)CC1 | -73 |
| COc1cccc(N2CCN(Cc3nc(N)nc(Nc4ccccc4)n3)CC2)c1 | -31.9 |
| NC(=O)C1(N2CCCCC2)CCN(CC(=O)Nc2ccccc2-c2ccccc2)CC1 | 15.5 |
| CCN=C1SC(CC(=O)Nc2ccc(C(F)(F)F)cc2)C(=O)N1CC (stereo not drawn) | 1.51 |
| O=C1CC2(CCN(C(=O)c3ccccc3Cl)CC2)Oc2ccccc21 | -27.6 |
| Cc1ccc(C2C(=O)N(C3CCC(C)CC3)CC(=O)N2C2CCCC2)cc1 (stereo not drawn) | -13.1 |
| CC(CCc1ccccc1)NCC(O)COc1ccccc1 (stereo not drawn) | -6.95 |
| Cn1nc([N+](=O)[O-])nc1Sc1nnnn1-c1ccc(C(=O)O)cc1 | 8.97 |
| CCCN(CCC)CCCNC(=O)c1cn(CC)c2ccc(S(=O)(=O)N(C)C3CCCCC3)cc2c1=O | -46.1 |
| O=C(CSc1ccc2nnc(-c3ccccn3)n2n1)Nc1cccc(F)c1 | -7.83 |
| Cc1ccc(/C=N/Nc2nnc(Cl)c3ccccc23)cc1 | -1.46 |
| Nc1nc(SCCC(F)=C(F)F)n[nH]1 | 4.82 |
| COc1ccccc1N1CCN(C(=O)CCN2C(=O)c3cccc4cccc(c34)C2=O)CC1 | 9.15 |
| CCOC(=O)c1c(C)[nH]c(N=Nc2cccc(OC)c2)c1C | 6.77 |
| Cc1c(NC(=O)/C(C#N)=C/c2ccccc2)c(=O)n(-c2ccccc2)n1C | 8.78 |

| Structure (SMILES) | hERG current change (%, negative = inhibition) at 1uM [%] |
| --- | --- |
| COc1ccc(N2CCN(C(=O)C3CCCN(S(=O)(=O)c4cccc5cccnc45)C3)CC2)cc1 (stereo not drawn) | 5.91 |
| O=C(O)C(=O)O.OC(COCc1ccc(Cl)cc1)CN1CC=C(c2ccccc2)CC1 (stereo not drawn) | -84.2 |
| Cc1ccc(S(=O)(=O)NCc2ccc(C(=O)NCCCN3CCN(C)CC3)cc2)cc1 | 13.4 |
| COc1ccc(C[C@H]2CN3C(=NC[C@@H]3Cc3ccccc3)N2CCNC(=O)CCC2CCCCC2)cc1 | -60.4 |
| Cc1ccc(C2=NN(CCC(=O)NCCCN3CCOCC3)C(=O)CC2)cc1 | -9.94 |
| O=C(NCc1cccnc1)Nc1ccc(Cl)cc1 | -18.3 |
| COc1ccc(C(CNC(=O)c2ccc(C)o2)N2CCOCC2)cc1 (stereo not drawn) | -1.5 |
| Cc1ccc(C(=O)N/C(=C\c2ccccc2)C(=O)NCc2cccnc2)cc1 | -41.8 |
| CCC(=O)N1CCN(c2nc(C)nc3sc(C)c(C)c23)CC1 | -54 |
| CCOc1ccc(/C=N/NC(=O)C2CC2)cc1OC | 19.1 |
| CCOc1ccc(C(=O)N2CCN(C(=O)c3ccco3)CC2)cc1OCC | 10.8 |
| CC(CCc1ccc(O)cc1)NCCC(c1ccccc1)c1ccccc1 (stereo not drawn) | -84.2 |
| COc1ccc(C=O)cc1Cn1c(=O)n(CCC(=O)NCc2ccco2)c(=O)c2sccc21 | 5.91 |
| CN(C)/C=N/c1ncc(C(=O)c2ccc(Cl)cc2Cl)s1 | -4.09 |
| Cc1ccccc1-[n+]1c(-c2ccccc2)cc(-c2ccccc2)cc1-c1ccccc1.[O-][Cl+3]([O-])([O-])[O-] | -55.8 |
| CC(Oc1cc2oc(=O)c3c(c2cc1Cl)CCC3)C(=O)NCCCN1CCOCC1 (stereo not drawn) | 13.3 |
| OC(CN1CCN(Cc2ccccc2)CC1)c1ccccc1 (stereo not drawn) | 0.933 |
| COc1ccc([N+](=O)[O-])c(OC)c1C(=O)NC(=O)Nc1c(F)c(F)c(F)c(F)c1F | 4.71 |
| CCCCN(CC)CCCNC(=O)c1cn(-c2ccc(OC)cc2)c(=O)c2ccccc12 | -7.85 |
| O=C1CSC2(CCCCC2)N1CCO | 12.4 |
| COc1ccccc1OCC(=O)N1CCCC(N2CCN(c3ccc(F)cc3)CC2)C1 (stereo not drawn) | 4.57 |
